Experimental data from PubChem BioAssay (Tox21).
Where “and” joins values, the source holds several entries; their conditions need not be identical. Identical values can stand only once. The source holds several records for some structures; these can differ, active in one and inactive in another. Calls of active or inactive are those of the source. Entries that show only a call come without a potency. Unless noted, calls come from the whole dose curve; as a rule, active = well fitted curve in the direction sought with a large enough effect in the repeat runs; inconclusive = weak or mixed curves; inactive = no such curve, though single readings can be large; an effect the other way counts as inactive or inconclusive.

Assays:
[1] = qHTS assay to identify small molecule antagonists of the glucocorticoid receptor (GR) signaling pathway - cell viability counter screen (AID 720693); note: nearly all actives have a fitted effect of over 55% in size
[2] = qHTS assay for identifying genotoxic compounds that show differential cytotoxicity against isogenic chicken DT40 cell lines with known DNA damage response pathways - wild type cell line (AID 743012); note: nearly all actives have a fitted effect of over 60% in size; note: potency is the fitted concentration of half-maximal effect
Method in brief: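 300 wt DT40 cells/well; cpd (DMSO) pintool-transferred after ~0.5 h at 37 C/5% CO2; 40 h incubation; CellTiter-Glo added, 30 min RT; luminescence read.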

[3] = qHTS assay for identifying genotoxic compounds that show differential cytotoxicity against isogenic chicken DT40 cell lines with known DNA damage response pathways - Rev3 mutant cell line (AID 743014); note: nearly all actives have a fitted effect of over 55% in size; note: potency is the fitted concentration of half-maximal effect
[4] = qHTS assay for identifying genotoxic compounds that show differential cytotoxicity against isogenic chicken DT40 cell lines with known DNA damage response pathways - Rad54/Ku70 mutant cell line (AID 743015); note: nearly all actives have a fitted effect of over 60% in size; note: potency is the fitted concentration of half-maximal effect
[5] = qHTS assay to identify small molecule antagonists of the androgen receptor (AR) signaling pathway - cell viability counter screen (AID 743033; note: nearly all actives have a fitted effect of over 45% in size)
[6] = qHTS assay to identify small molecule antagonists of the androgen receptor (AR) signaling pathway using the MDA cell line - cell viability counter screen (AID 743041; note: nearly all actives have a fitted effect of over 45% in size)
Method in brief: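 Viability read by CellTiter-Fluor fluorescence in the same wells as the antagonist screen, added after 15.5 h of a 16 h, 37C exposure. Human breast carcinoma MDA-kb2 AR-luc cells, compounds co-dosed with agonist R1881.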

[7] = qHTS assay to identify small molecule antagonists of the thyroid receptor (TR) signaling pathway - cell viability counter screen (AID 743064); note: nearly all actives have a fitted effect of over 50% in size
Method in brief: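 Rat GH3 pituitary tumor cells stably expressing two TR response elements driving luciferase were plated, rested 4 h, then dosed with library compounds and T3 (1 nM final). After 23.5 h at 37 °C, CellTiter-Fluor was added for 30 min and fluorescence recorded.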

[8] = qHTS assay to identify small molecule antagonists of the thyroid receptor (TR) signaling pathway (AID 743065); note: series mostly up to about 70 µM; nearly all actives have a fitted effect of over 55% in size
Method in brief: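 Antagonism measured as loss of luciferase signal in GH3 cells stably carrying a TRE-luciferase reporter, co-treated with compound and T3 (1 nM final) for 23.5 h at 37 C. Viability was read in the same well by CellTiter-Fluor.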

[9] = test system: thyroid hormone receptor (rat, GH3 cells); test: qHTS assay to identify small molecule agonists of the thyroid receptor (TR) signaling pathway (AID 743066; calls by dose curve)
[10] = target: Estrogen receptor (Homo sapiens) (UniProt P03372); test: qHTS assay to identify small molecule antagonists of the estrogen receptor alpha (ER-alpha) signaling pathway (AID 743069; active = well fitted curve in the direction sought with a large enough effect in the signal ratio in the repeat runs, not every such curve was filed as active; inconclusive = weak or mixed curves, or effect the other way; inactive = no such curve, though single readings can be large or run the other way; the % refers to the signal ratio)
Sequence of Estrogen receptor (Homo sapiens) (P03372 whole entry, looked up): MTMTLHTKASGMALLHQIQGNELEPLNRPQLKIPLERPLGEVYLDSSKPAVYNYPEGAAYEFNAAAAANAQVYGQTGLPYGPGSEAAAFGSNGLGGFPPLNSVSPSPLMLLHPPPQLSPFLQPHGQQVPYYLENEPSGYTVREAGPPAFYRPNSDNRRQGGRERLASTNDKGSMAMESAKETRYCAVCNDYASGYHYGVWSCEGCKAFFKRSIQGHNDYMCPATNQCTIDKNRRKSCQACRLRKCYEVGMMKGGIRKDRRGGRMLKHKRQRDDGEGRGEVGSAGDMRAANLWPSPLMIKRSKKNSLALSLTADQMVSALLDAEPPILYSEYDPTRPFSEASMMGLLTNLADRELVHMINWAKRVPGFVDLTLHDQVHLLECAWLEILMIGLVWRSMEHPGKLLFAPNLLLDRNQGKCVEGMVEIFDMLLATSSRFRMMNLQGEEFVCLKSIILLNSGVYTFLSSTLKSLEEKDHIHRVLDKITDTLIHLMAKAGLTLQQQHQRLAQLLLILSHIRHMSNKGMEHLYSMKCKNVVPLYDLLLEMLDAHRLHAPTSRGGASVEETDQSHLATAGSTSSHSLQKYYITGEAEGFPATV
Method in brief: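 Antagonist mode: compounds in DMSO were co-added with 17beta-estradiol to ER-alpha-bla HEK293 cells (2% charcoal-stripped serum) and left 18 h at 37C. Reporter inhibition was measured as FRET fluorescence after 2 h LiveBLAzer substrate at room temperature.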

[11] = qHTS assay to identify small molecule antagonists of the estrogen receptor alpha (ER-alpha) signaling pathway - cell viability counter screen (AID 743074; calls by dose curve;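 note: HEK293 cells carrying ER-alpha-UAS-bla reporter stimulated with 17beta-estradiol; nearly all actives have a fitted effect of over 45% in size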)
[12] = target: Estrogen receptor (Homo sapiens) (UniProt P03372); test: qHTS assay to identify small molecule agonists of the estrogen receptor alpha (ER-alpha) signaling pathway (AID 743075; calls by dose curve;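 note: HEK293 GripTite cells with ER-alpha and UAS-driven beta-lactamase reporter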; note: potency is the fitted concentration of half-maximal effect)
[13] = target: Estrogen receptor (Homo sapiens) (UniProt P03372); test: qHTS assay to identify small molecule agonists of the estrogen receptor alpha (ER-alpha) signaling pathway using the BG1 cell line (AID 743079); note: nearly all actives have a fitted effect of over 20% in size; note: potency is the fitted concentration of half-maximal effect
[14] = qHTS assay to identify small molecule antagonists of the estrogen receptor alpha (ER-alpha) signaling pathway using the BG1 cell line (AID 743080; calls by dose curve;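 note: BG1 cells stimulated with 17beta-estradiol alongside compound; nearly all actives have a fitted effect of over 25% in size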; note: potency is the fitted concentration of half-maximal effect)
Method in brief: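 After 5 days in phenol-red-free 10% charcoal-stripped FBS medium, BG1-Luc-4E2 cells were seeded, left 24 h at 37 C, co-treated with compounds and 17beta-estradiol for 21.5 h, then assayed for viability and luciferase.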

[15] = qHTS assay to identify small molecule antagonists of the estrogen receptor alpha (ER-alpha) signaling pathway using the BG1 cell line - cell viability counter screen (AID 743081);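 note: compound given together with 17beta-estradiol as the ER stimulus; series mostly up to about 70 µM; nearly all actives have a fitted effect of over 45% in size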
Aromatase (Homo sapiens) = Aromatase (Homo sapiens) (UniProt P11511); test: qHTS assay to identify aromatase inhibitors (AID 743083); note: series mostly up to about 70 µM; nearly all actives have a fitted effect of over 55% in size
Sequence of Aromatase (Homo sapiens) (P11511 whole entry, looked up): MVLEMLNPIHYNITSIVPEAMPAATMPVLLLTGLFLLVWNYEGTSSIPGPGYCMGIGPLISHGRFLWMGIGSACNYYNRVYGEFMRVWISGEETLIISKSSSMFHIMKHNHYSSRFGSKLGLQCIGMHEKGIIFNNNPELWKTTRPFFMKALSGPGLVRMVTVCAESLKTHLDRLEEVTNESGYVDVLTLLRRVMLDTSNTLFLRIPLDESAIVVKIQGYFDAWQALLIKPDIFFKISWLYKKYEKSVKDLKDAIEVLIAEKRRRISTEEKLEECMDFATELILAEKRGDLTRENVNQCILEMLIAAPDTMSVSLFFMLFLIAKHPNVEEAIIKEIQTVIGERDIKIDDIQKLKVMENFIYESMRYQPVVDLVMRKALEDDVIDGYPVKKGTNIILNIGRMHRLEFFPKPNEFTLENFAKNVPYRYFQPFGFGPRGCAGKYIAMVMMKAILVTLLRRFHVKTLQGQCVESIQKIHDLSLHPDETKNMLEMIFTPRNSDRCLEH

[16] = target: Androgen receptor (Homo sapiens) (UniProt P10275); test: qHTS assay to identify small molecule antagonists of the androgen receptor (AR) signaling pathway (AID 743035; active = well fitted inhibition curve with a large enough effect in the signal ratio in the repeat runs, not every such curve was filed as active; inconclusive = weak or mixed curves, or effect the other way; inactive = no such curve, though single readings can be large or run the other way; the % refers to the signal ratio)
Sequence of Androgen receptor (Homo sapiens) (P10275 whole entry, looked up): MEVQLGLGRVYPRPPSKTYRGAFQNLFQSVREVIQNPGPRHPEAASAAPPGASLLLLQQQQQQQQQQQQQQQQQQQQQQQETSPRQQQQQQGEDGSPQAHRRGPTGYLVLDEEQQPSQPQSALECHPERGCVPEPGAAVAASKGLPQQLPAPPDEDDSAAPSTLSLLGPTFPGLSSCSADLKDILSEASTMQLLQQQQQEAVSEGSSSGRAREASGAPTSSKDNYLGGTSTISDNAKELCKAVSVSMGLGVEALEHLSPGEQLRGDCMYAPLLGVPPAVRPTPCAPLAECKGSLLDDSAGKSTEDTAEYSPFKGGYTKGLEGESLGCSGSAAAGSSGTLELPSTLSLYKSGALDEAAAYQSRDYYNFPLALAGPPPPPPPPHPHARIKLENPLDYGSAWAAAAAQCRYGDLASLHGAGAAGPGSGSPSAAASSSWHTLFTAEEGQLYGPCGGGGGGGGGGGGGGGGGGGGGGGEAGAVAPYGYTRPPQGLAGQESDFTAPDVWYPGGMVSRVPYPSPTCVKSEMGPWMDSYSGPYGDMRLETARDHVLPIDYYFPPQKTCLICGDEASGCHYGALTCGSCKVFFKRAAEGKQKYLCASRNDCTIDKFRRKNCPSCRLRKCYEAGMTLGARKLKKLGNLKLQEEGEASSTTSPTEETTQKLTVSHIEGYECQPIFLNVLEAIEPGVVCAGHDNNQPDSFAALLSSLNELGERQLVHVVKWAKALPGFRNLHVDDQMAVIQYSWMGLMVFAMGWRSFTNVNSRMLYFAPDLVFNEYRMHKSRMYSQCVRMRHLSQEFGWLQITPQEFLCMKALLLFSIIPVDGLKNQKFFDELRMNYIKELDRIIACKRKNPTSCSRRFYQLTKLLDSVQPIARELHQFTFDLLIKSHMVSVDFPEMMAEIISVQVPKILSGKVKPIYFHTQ
Method in brief: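 In this cell-based reporter screen, compounds were tested in concentration series against R1881-activated HEK293 cells expressing beta-lactamase under UAS control; after 16 h at 37C, FRET substrate was added and fluorescence read 2 h later.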

[17] = target: Androgen receptor (Homo sapiens) (UniProt P10275); test: qHTS assay to identify small molecule agonists of the androgen receptor (AR) signaling pathway (AID 743036; active = well fitted activation curve with a large enough effect in the signal ratio in the repeat runs, with a control signal flat, not every such curve was filed as active; inconclusive = weak or mixed curves, or effect the other way; inactive = no such curve, though single readings can be large or run the other way; the % refers to the signal ratio)
Method in brief: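 Quantitative HTS of the Tox21 10K library in HEK293 cells bearing a stably integrated UAS-controlled beta-lactamase reporter. Compound exposure lasted 16 h at 37C. Reporter activity was detected by FRET substrate fluorescence after 2 h at room temperature.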

[18] = target: Androgen receptor (Homo sapiens) (UniProt P10275); test: qHTS assay to identify small molecule agonists of the androgen receptor (AR) signaling pathway using the MDA cell line (AID 743040; note: nearly all actives have a fitted effect of over 20% in size)
Method in brief: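 Luciferase agonist assay: 16 h compound exposure at 37C without CO2 in MDA-kb2 AR-luc cells, whose MMTV promoter responds to both AR and GR. Luminescence measured after 30 min room-temperature incubation with ONE-Glo.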

[19] = target: Androgen receptor (Homo sapiens) (UniProt P10275); test: qHTS assay to identify small molecule antagonists of the androgen receptor (AR) signaling pathway using the MDA cell line (AID 743042; note: nearly all actives have a fitted effect of over 55% in size)
Method in brief: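 Antagonist mode: compounds plus R1881 agonist added to MDA-kb2 AR-luc cells, incubated 16 h at 37C. Luciferase reporter luminescence quantified, with multiplexed CellTiter-Fluor readout for cell viability.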

## Nc1ccccc1C(=O)O
[1]
  outcome: inactive
[2]
  Potency: inactive
[3]
  Potency: inactive
[4]
  Potency: inactive
[5]
  outcome: inactive
[6]
  outcome: inactive
[7]
  Potency: inactive
[8]
  Potency: inactive
[9]
  outcome: inactive
[10]
  Potency: inactive
[11]
  Potency: inactive
[12]
  Potency: inactive
[13]
  Potency: inactive
[14]
  Potency: inactive
[15]
  outcome: inactive
Aromatase (Homo sapiens)
  Potency: inactive

## CN(N=O)c1ccccc1
[1]
  outcome: inactive
[2]
  Potency: inactive
[3]
  Potency: inactive
[4]
  Potency: inactive
[5]
  outcome: inactive
[6]
  outcome: inactive
[7]
  Potency: inactive
[8]
  Potency: inactive
[9]
  outcome: inactive
[10]
  Potency: inactive
[11]
  Potency: inactive
[12]
  Potency: inactive
[13]
  Potency: inactive
[14]
  Potency: inactive
[15]
  outcome: inactive
Aromatase (Homo sapiens)
  Potency: inactive

## C=C(C)CCl
[1]
  outcome: inactive
[2]
  Potency: inactive
[3]
  Potency: inactive
[4]
  Potency: inactive
[5]
  outcome: inactive
[16]
  Potency: inactive
[17]
  outcome: inactive
[18]
  outcome: inactive
[6]
  outcome: inactive
[19]
  outcome: inactive
[7]
  activity change, negative = cytotoxic: -10.5% [at 8.44 µM] (inactive)
[8]
  Potency: inactive
[9]
  outcome: inactive
[10]
  Potency: inactive
[11]
  Potency: inactive
[12]
  Potency: inactive
[13]
  Potency: inactive
[14]
  Potency: inactive
[15]
  outcome: inactive
Aromatase (Homo sapiens)
  Potency: inactive

## O=c1[nH]c(=O)[nH]c(=O)[nH]1
[1]
  outcome: inactive
[2]
  Potency: inactive
[3]
  Potency: inactive
[4]
  Potency: inactive
[5]
  outcome: inactive
[16]
  Potency: inactive
[17]
  outcome: inactive
[18]
  outcome: inactive
[6]
  outcome: inactive
[19]
  outcome: inactive
[7]
  Potency: inactive
[8]
  Potency: inactive
[9]
  outcome: inactive
[11]
  Potency: inactive
[15]
  outcome: inactive
Aromatase (Homo sapiens)
  Potency: inactive

## CCOP(=S)(OCC)Oc1cnc2ccccc2n1
[1]
  outcome: inactive
[2]
  Potency: 54.5 µM (active)
[3]
  Potency: 27.3 µM (active)
[4]
  Potency: 27.3 µM (active)
[5]
  outcome: inactive
[6]
  outcome: inactive
[7]
  Potency: inactive
[8]
  Potency: inactive
[9]
  outcome: inactive
[10]
  Potency: inactive
[11]
  Potency: inactive
[12]
  Potency: inactive and 17.4 µM [inconclusive] (active)
[13]
  Potency: inactive and 15.4 µM (active)
[14]
  Potency: inactive
[15]
  outcome: inactive
Aromatase (Homo sapiens)
  Potency: inactive

## Cc1[nH]c(=O)n(C(C)(C)C)c(=O)c1Cl
[1]
  outcome: inactive
[2]
  Potency: inactive
[3]
  Potency: inactive
[4]
  Potency: inactive
[5]
  outcome: inactive
[16]
  Potency: inactive
[17]
  outcome: inactive
[18]
  outcome: inactive
[6]
  outcome: inactive
[19]
  outcome: inactive
[7]
  Potency: inactive
[8]
  Potency: inactive
[9]
  outcome: inactive
[10]
  Potency: inactive
[11]
  Potency: inactive
[12]
  Potency: inactive
[13]
  Potency: inactive
[14]
  Potency: inactive
[15]
  outcome: inactive
Aromatase (Homo sapiens)
  Potency: inactive

## CC(C)C1(C)N=C(c2nc3ccccc3cc2C(=O)O)NC1=O (stereo not given)
[1]
  outcome: inactive
[2]
  Potency: inactive
[3]
  Potency: inactive
[4]
  Potency: inactive
[5]
  outcome: inactive
[6]
  outcome: inactive
[7]
  Potency: inactive
[8]
  Potency: inactive
[9]
  outcome: inactive
[10]
  Potency: inactive
[11]
  Potency: inactive
[12]
  Potency: inactive
[13]
  Potency: inactive
[14]
  Potency: inactive
[15]
  outcome: inactive
Aromatase (Homo sapiens)
  Potency: inactive

## [N-]=[N+]=[N-]
[1]
  outcome: inactive
[2]
  Potency: inactive
[3]
  Potency: inactive
[4]
  Potency: inactive
[5]
  outcome: inactive
[16]
  Potency: inactive
[17]
  outcome: inactive
[18]
  outcome: inactive
[6]
  outcome: inactive
[19]
  outcome: inactive
[7]
  Potency: inactive
[8]
  Potency: inactive
[9]
  outcome: inactive
[10]
  Potency: inactive
[11]
  Potency: inactive
[12]
  Potency: inactive
[13]
  Potency: inactive
[14]
  Potency: inactive and 68.6 µM (active)
[15]
  outcome: inactive
Aromatase (Homo sapiens)
  Potency: inactive
